Laboratory results reported in the supplement of paper PMC10646978.
± gives the standard deviation.

system: RAW-Dual (murine macrophage reporter line); experiment: NF-kB reporter (SEAP) activity fold change vs agonist alone; higher = enhanced NF-kB activity; details: modulator concentration 10 µM; agonist: MPLA […]
Summary of the method: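 Compound reached 10 μM final in each well by pin transfer, onto RAW-Dual murine macrophage reporter cells seeded at 50 000 per well in 384-well plates. After 1 hour at 37 °C, the cells were stimulated overnight with a PRR agonist. SEAP in the supernatant was read with QUANTI-Blue at 620 nm absorbance for NF-κB, and Lucia luciferase was read with QUANTI-Luc luminescence for IRF. Each signal was turned into fold change against the mean agonist-only control on the same plate, and two replicate plates were averaged with propagated errors.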

Point of comparison: `COc1ccc(Cc2nnc(C3CCN(S(C)(=O)=O)CC3)s2)cc1`, NF-kB reporter 0.93 ± 0.12. Against it:
- CC(C(=O)O)c1ccc(C(=O)c2cccs2)cc1 (centres undefined) — within error, 0.995 ± 0.065
- CCOC(=O)Nc1ccc(NCc2ccc(F)cc2)nc1N.O=C(O)/C=C/C(=O)O — within error, 0.885 ± 0.05
- O=C(NC1CCCCCC1)c1ccc([N+](=O)[O-])cc1Cl — within error, 0.919 ± 0.1
- Cc1cc(CCNC(=O)c2nc3ccccc3s2)nn1C — within error, 0.978 ± 0.053
- CCC(=O)Nc1ccc(S(=O)(=O)N2CCC(Oc3ncnc(CC)c3F)C2)c(C)c1 (centres undefined) — higher, 1.2 ± 0.083
- Cl.O=S(=O)(c1cccc2cnccc12)N1CCCNCC1 — within error, 1.06 ± 0.06
- N#CC(=Cc1ccc(-c2ccc(Cl)cc2)o1)C(N)=O — within error, 1.13 ± 0.1
- O=C1CC(c2ccc(O)cc2)Oc2cc(O)cc(O)c21 (centres undefined) — higher, 1.21 ± 0.077
- Cc1noc(C)c1CN1CCC(C(F)(F)F)CC1.Cl — within error, 1.1 ± 0.066
- Cc1cccc(OCCCOc2cccc3cccnc23)c1C — within error, 1.07 ± 0.1
- COC(=O)C1C(=O)C(=CNc2ccccc2C)C(=O)CC1(C)C (centres undefined) — within error, 1.03 ± 0.1
- Cc1ccc(-c2ncnn2-c2ccc(Cl)cc2)cc1 — within error, 1.02 ± 0.11
- COc1ccnc(CS(=O)c2nc3ccc(OC(F)F)cc3[nH]2)c1OC (centres undefined) — within error, 0.879 ± 0.053
- Cc1cc(OC2CN(C(=O)Cn3cnc4ccccc43)C2)cc(=O)n1C1CC1 — within error, 0.97 ± 0.026
- COc1ccc(-c2ccc(OCCNC(=O)Cc3ccc(Br)cc3)nn2)cc1 — within error, 0.908 ± 0.055
- CCS(=O)(=O)N1CCC2(CC1)NC(=O)N(CCOc1ccccc1)C2=O — within error, 1.09 ± 0.078
- Cc1nc2ccc(CN(C)c3ccc(C(=O)N[C@@H](CCC(=O)O)C(=O)O)s3)cc2c(=O)[nH]1 — higher, 1.18 ± 0.1
- NC(=O)CN1C(=O)C2C3c4ccccc4C(c4ccccc43)C2C1=O (centres undefined) — within error, 0.965 ± 0.036
